In PubChem BioAssay (Tox21):
Results filed as inconclusive are left out. Values without a mark were called inactive. Activity calls are given as the source filed them. Calls come from the whole dose curve; as a rule, active = well fitted cell-killing curve with a large enough effect in the repeat runs; inconclusive = weak or mixed curves, or effect the other way; inactive = flat fitted curve, though single readings scatter.

Assay: qHTS assay to identify small molecule agonists of the constitutive androstane receptor (CAR) signaling pathway - cell viability counter screen (AID 1224836); note: nearly all actives have a fitted effect of over 45% in size
Details: HepG2-CYP2B6-hCAR viability, CellTiter-Fluor, 23 h, PK11195 added to every well; series mostly up to 92.4 µM; viability change, negative = cytotoxic: at the top concentration
Description: U.S. Tox21 Program National Center for Advancing Translational Sciences [NCATS] NIH Chemical Genomics Center [NCGC] U.S. Environmental Protection Agency [EPA] National Institutes of Environmental Health Sciences [NIEHS] National Toxicology Program [NTP] U.S. Food and Drug Administration [FDA] Tox21 Assay Overview: The constitutive androstane receptor (CAR) is a nuclear receptor which regulates multiple drug metabolizing enzymes (DMEs) and transporters. Activating CAR will generally increase the transcription and subsequent translation of CYP2B6 and CYP3A4. These two DMEs represent about 50% of the drug metabolizing potential in the body. […] Recently, there have also been studies performed indicating CARs role in energy metabolism and cancer therapy. Therefore, inducing CARs activity could have a potential effect on diabetes and cancer. Identifying environmental toxins and compounds which modulate CAR, through the use of the Tox21 10K compound collection, will be an important step in determining the toxicity and potential therapeutic effects these factors will have on the human body. To differentiate true CAR agonists from cytotoxic substances, the assay is multiplexed with a cell viability assay.
Tox21 Assay Protocol Summary: A double-stable (hCAR and CYP2B6-2.2kb) transfected cell line, derived from human hepatoma (HepG2) cells, was utilized for the duration of the quantitative high-throughput screens. The HepG2-CYP2B6-hCAR cells were dispensed at 2500 cells/4 uL/well in 1536-well white solid bottom plates using a Multidrop Combi. After the assay plates were incubated at 37 C/5% CO2 for 4 hrs, 23 nL of compounds at 15 concentrations (from 5-48 columns) or positive control (from 1 to 4 columns) were transferred to the assay plates using a Pintool station. One uL of PK11195 (final concentration = 0.75 uM) was added, using a Flying Reagent Dispenser, inside each well. After a 23 hr incubation period at 37 C/5% CO2, 1 uL of CellTiter-Fluor reagent was added into each well of the assay plates using a Flying Reagent Dispenser. The fluorescence intensity in the plates was then measured using a ViewLux plate reader.
% is set by controls: 0 for no effect and ±100 for the full control effect; potency is the fitted concentration of half-maximal effect.

**Q.** With `C/C(=C(\CCOP(=O)(O)O)SC(=O)c1ccccc1)N(C=O)Cc1cnc(C)nc1N` as the molecule, how does the viability change, negative = cytotoxic read?
**A.** Its viability change, negative = cytotoxic is -1.07% [at 8.39 µM].

**Q.** Which “viability change, negative = cytotoxic” value does the source give for `CC(=O)NO` here?
**A.** Its value is 10.2% [at 42.5 µM].

**Q.** Which “viability change, negative = cytotoxic” value does the source give for `Cc1c(N)cccc1[N+](=O)[O-]` here?
**A.** The value was -1.67%.

**Q.** With `O=P(O)(OCc1ccccc1)OCc1ccccc1` as the molecule, how does the “viability change, negative = cytotoxic” value read?
**A.** The value was 9.89%.

**Q.** Which “viability change, negative = cytotoxic” value does the source give for `CCCCCCCCCCCCN1CCCCCC1=O` here?
**A.** The value was 4.42%.

**Q.** Which “viability change, negative = cytotoxic” value does the source give for `CN(C)CCN(Cc1ccccc1)c1ccccn1` here?
**A.** Its value is -14.7% [at 42.5 µM].

**Q.** With `CC[N+]1(CC)CCC(=C(c2ccccc2)c2ccccc2)C1C` (stereo not given) as the molecule, how does the “viability change, negative = cytotoxic” value read?
**A.** Its value is -6.42% [at 42.5 µM].

**Q.** Which “viability change, negative = cytotoxic” value does the source give for `CCCCCCCN` here?
**A.** The value was 1.1%.

**Q.** With `CCc1c(C(=O)NN2CCCCC2)nn(-c2ccc(Cl)cc2Cl)c1-c1ccc(Br)cc1` as the molecule, how does the “viability change, negative = cytotoxic” value read?
**A.** The value was -18.9%.

**Q.** Which Potency does the source give for `CCN(CC)CCNc1ccc(CNC=O)c2sc3ccc(OC)cc3c(=O)c12` here?
**A.** The Potency was 8.63 µM (active).

**Q.** Which “viability change, negative = cytotoxic” value does the source give for `C[C@@H](c1ncncc1F)C(O)(Cn1cncn1)c1ccc(F)cc1F` (stereo not given in full) here?
**A.** The value was 4.25% [at 42.5 µM].

**Q.** For `O=C1OC(CN2CCOCC2)CN1/N=C/c1ccc([N+](=O)[O-])o1` (stereo not given), which “viability change, negative = cytotoxic” value is on record?
**A.** Its value is -21.3% [at 42.5 µM].

**Q.** With `CC(C)(C)Cl` as the molecule, how does the “viability change, negative = cytotoxic” value read?
**A.** The value was 5.67%.

**Q.** For `Cc1ccccc1S(=O)(=O)O`, which “viability change, negative = cytotoxic” value is on record?
**A.** The value was 4.74%.

**Q.** For `CC(C)CC(=O)C1C(=O)c2ccccc2C1=O`, which “viability change, negative = cytotoxic” value is on record?
**A.** The value was -20%.

**Q.** With `CCC(Cl)CCC(Cl)C(Cl)CC(Cl)C(Cl)C(Cl)CCl` (stereo not given) as the molecule, how does the “viability change, negative = cytotoxic” value read?
**A.** The value was -2.93%.

**Q.** With `O=C(OCCCCCCOC(=O)c1ccccc1)c1ccccc1` as the molecule, how does the “viability change, negative = cytotoxic” value read?
**A.** Its value is -0.971%.

**Q.** With `OCc1cc(C(O)CNCCCCCCOCCCCc2ccccc2)ccc1O` (stereo not given) as the molecule, how does the Potency read?
**A.** The Potency was 10.6 µM (active).

**Q.** Which “viability change, negative = cytotoxic” value does the source give for `C=CCOc1ccccc1OCC(O)CNC(C)C` (stereo not given) here?
**A.** The value was -6.78% [at 42.5 µM].

**Q.** Which “viability change, negative = cytotoxic” value does the source give for `CC(C)Nc1ccc(NC(C)C)c2c1C(=O)c1ccccc1C2=O` here?
**A.** Its value is -20.9% [at 42.5 µM].

**Q.** For `COc1ccc(S(=O)(=O)N2C(=O)[C@@](c3ccccc3OC)(N3C[C@H](O)C[C@H]3C(=O)N(C)C)c3cc(Cl)ccc32)c(OC)c1`, which Potency is on record?
**A.** The Potency was 30.6 µM (active).

**Q.** For `CCC(CC)Nc1ccc(C)c(C)c1`, which “viability change, negative = cytotoxic” value is on record?
**A.** Its value is 1.62%.

**Q.** Which “viability change, negative = cytotoxic” value does the source give for `CO[C@@H]1[C@H](OC(=O)/C=C/C=C/C=C/C=C/C(=O)O)CC[C@]2(CO2)[C@H]1[C@@]1(C)O[C@@H]1CC=C(C)C` here?
**A.** Its value is -9.09%.

**Q.** For `CCCOC(C(=O)OC1CCN(C)CC1)(c1ccccc1)c1ccccc1`, which “viability change, negative = cytotoxic” value is on record?
**A.** The value was -15.6% [at 42.5 µM].

**Q.** With `CCCCCCCCCCCC(=O)OC[C@@H](O)[C@H]1OC[C@H](OCCO)[C@H]1OCCO` as the molecule, how does the “viability change, negative = cytotoxic” value read?
**A.** Its value is -10.7%.

**Q.** Which “viability change, negative = cytotoxic” value does the source give for `CC(=O)[O][Al][O]C(C)=O` here?
**A.** The value was 3.53%.

**Q.** Which “viability change, negative = cytotoxic” value does the source give for `CCCCc1nc2cccnc2n1Cc1ccc(-c2ccccc2-c2nnn[nH]2)cc1` here?
**A.** Its value is -19%.

**Q.** With `COC(=O)C1=C(C)NC(COC(N)=O)=C(C(=O)OC(C)C)C1c1cccc(Cl)c1Cl` (stereo not given) as the molecule, how does the “viability change, negative = cytotoxic” value read?
**A.** The value was -4.89% [at 42.5 µM].

**Q.** With `C[C@H](CCC(=O)O)[C@H]1CC[C@H]2[C@@H]3CC[C@@H]4C[C@H](O)CC[C@]4(C)[C@H]3C[C@H](O)[C@]12C` as the molecule, how does the “viability change, negative = cytotoxic” value read?
**A.** The value was -16.9%.

**Q.** For `Nc1ccc(S(=O)(=O)Nc2ccccc2)cc1`, which “viability change, negative = cytotoxic” value is on record?
**A.** Its value is -6.44% [at 42.5 µM].

**Q.** Which “viability change, negative = cytotoxic” value does the source give for `COc1cccc(N(C)C(=S)Oc2ccc3c(c2)CCCC3)n1` here?
**A.** Its value is -6.46% [at 42.5 µM].

**Q.** With `COCC(C)OC(C)=O` (stereo not given) as the molecule, how does the “viability change, negative = cytotoxic” value read?
**A.** The value was 4.65%.

**Q.** For `CC1(c2ccccc2)OC(C(=O)O)=CC1=O` (stereo not given), which “viability change, negative = cytotoxic” value is on record?
**A.** The value was 2.39% [at 42.5 µM].

**Q.** Which “viability change, negative = cytotoxic” value does the source give for `CCCCCCCCCCCCCCCCOS(=O)(=O)O` here?
**A.** The value was -7.51% [at 42.5 µM].

**Q.** For `CNC(=O)CN(CCN(CCN(CC(=O)[O-])CC(=O)NC)CC(=O)[O-])CC(=O)[O-].O.[Gd+3]`, which “viability change, negative = cytotoxic” value is on record?
**A.** The value was 4.59% [at 42.5 µM].

**Q.** With `O=C(CS)Nc1ccccc1` as the molecule, how does the “viability change, negative = cytotoxic” value read?
**A.** Its value is 2.66% [at 42.5 µM].

**Q.** Which viability change, negative = cytotoxic does the source give for `C/C=C/C(=O)CC` here?
**A.** Its viability change, negative = cytotoxic is 4.38% [at 19 µM].

**Q.** For `CC(=O)c1ccc2c(c1)N(CCCN1CCC(CCO)CC1)c1ccccc1S2`, which “viability change, negative = cytotoxic” value is on record?
**A.** The value was -22.3% [at 42.5 µM].

**Q.** With `CCOC(=O)Cc1cccc2ccccc12` as the molecule, how does the “viability change, negative = cytotoxic” value read?
**A.** Its value is 3.51%.

**Q.** For `Cc1cccc(C)c1OCC(=O)N[C@@H](Cc1ccccc1)[C@@H](O)C[C@H](Cc1ccccc1)NC(=O)[C@H](C(C)C)N1CCCNC1=O`, which Potency is on record?
**A.** The Potency was 18.8 µM (active).
